# TRHR ag: activates the human TRH receptor | hit rate 0.18% among 360,000 | AID 493084 | P34981 | TRHR cells, calcium flux fluo-8, FDSS agonist mode | activation, % at 2 µM; in the data active = activation above about 30%; note: 0% is about no effect
#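 TRHR-expressing cells loaded with fluo-8 calcium dye; 23 nL library compound pin-transferred, kinetic FDSS fluorescence (Ex 480/Em 530) recorded about 180 s for agonist-induced calcium release, before a 10 nM TRH EC20 addition for potentiator mode.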
# KCNH2 WT inh: inhibitors of human wildtype KCNH2 potassium channel; Q12809; U2OS, BacMam KCNH2, thallium flux FluxOr; hits give low values; activity change, % at 1.84 µM; hit rate 0.37% among 340,000;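 active = maximum activity change below -70%; inconclusive = maximum activity change between -70% and -50%; inactive = maximum activity change above -50%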; note: % is set by controls: 0 for no effect and ±100 for the full control effect
# Target sequence (Q12809 whole entry, looked up): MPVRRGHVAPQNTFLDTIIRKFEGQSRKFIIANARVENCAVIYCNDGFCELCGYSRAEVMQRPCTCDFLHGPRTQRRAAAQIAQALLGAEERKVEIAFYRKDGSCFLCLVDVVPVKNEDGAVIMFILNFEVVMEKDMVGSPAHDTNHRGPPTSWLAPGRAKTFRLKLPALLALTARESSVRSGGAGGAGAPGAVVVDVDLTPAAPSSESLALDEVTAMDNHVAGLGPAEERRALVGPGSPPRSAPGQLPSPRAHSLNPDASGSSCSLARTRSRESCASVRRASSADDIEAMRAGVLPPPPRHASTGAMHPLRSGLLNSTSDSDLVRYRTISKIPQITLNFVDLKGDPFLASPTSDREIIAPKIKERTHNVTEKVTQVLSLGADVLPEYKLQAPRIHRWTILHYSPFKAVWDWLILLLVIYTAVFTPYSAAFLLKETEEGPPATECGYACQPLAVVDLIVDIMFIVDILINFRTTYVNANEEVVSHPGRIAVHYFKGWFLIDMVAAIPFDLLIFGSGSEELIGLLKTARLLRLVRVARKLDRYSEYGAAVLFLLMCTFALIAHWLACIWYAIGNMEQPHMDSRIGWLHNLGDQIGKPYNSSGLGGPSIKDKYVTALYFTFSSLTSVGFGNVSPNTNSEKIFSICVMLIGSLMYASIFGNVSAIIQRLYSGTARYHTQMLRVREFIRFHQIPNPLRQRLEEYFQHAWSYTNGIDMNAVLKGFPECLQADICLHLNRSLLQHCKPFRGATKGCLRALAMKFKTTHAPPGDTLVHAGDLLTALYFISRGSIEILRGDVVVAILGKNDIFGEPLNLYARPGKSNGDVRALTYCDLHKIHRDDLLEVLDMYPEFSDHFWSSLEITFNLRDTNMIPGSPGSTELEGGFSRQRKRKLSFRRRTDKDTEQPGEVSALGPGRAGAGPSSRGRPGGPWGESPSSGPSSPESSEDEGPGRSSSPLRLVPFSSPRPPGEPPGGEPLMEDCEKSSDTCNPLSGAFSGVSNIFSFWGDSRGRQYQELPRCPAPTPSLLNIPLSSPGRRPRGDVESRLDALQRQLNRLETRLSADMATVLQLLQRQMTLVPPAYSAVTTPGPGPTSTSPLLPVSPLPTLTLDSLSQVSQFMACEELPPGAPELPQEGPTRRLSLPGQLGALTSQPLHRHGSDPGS
#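 U2OS cells were transduced with wild-type KCNH2 virus (2.03 x 10^8 / mL) for 4 h at room temperature, then cultured overnight at 37 C. Thallium flux was read with FluxOr dye. Rate constants were normalized to DMSO controls.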
# KCNH2 3.1 inh: KCNH2 3.1 (human) potassium channel inhibition | U2OS KCNH2 3.1, thallium flux FluxOr; hits give low values | activity change, % (tested at about 1.8 µM) | hit rate 0.95% among 340,000;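 active = maximum activity change below -70%; inconclusive = maximum activity change from -70% to -50%; inactive = maximum activity change above -50%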;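 note: thallium influx rate constant from kinetic fluorescence after stimulation buffer; % is set by controls: 0 for no effect and ±100 for the full control effect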
#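 Steps: virus added to U2OS suspension (4 h, RT, dark); medium with 10% FBS added, cells plated, 37 C overnight; FluxOr/Red40 loading buffer 45 min RT; stimulation buffer, 2 min kinetic read; rate constant normalized.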
# TRHR enhancer: allosterically enhances the human TRH receptor; TRHR cells, fluo-8 calcium fluorescence, EC20 TRH enhancement; enhancement, % at 2 µM; hit rate 0.66% among 360,000; in the data active = enhancement above about 30%; note: 0% is about no effect
#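 Enhancer read-out: after compound pinning and an initial kinetic agonist-mode read, an EC20 of TRH (10 nM final) was injected and fluo-8 calcium signal (Ex 480/Em 530) followed at 1 s/cycle for 100 cycles in TRHR-expressing cells.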
# TRPML1 ag: agonists of human TRPML1 channel | AID 624414 | activation, % (concentration not given with the values) | Q9GZU1 | TRPML1-expressing cells, Ca2+ dye fluorescence, FDSS | hit rate 0.12% among 410,000; in the data active = activation above about 50%; inconclusive = mostly about 30% to 49%; note: 0% is about no effect
#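 Agonist activity was taken from a 110 s kinetic Ca2+ dye read on the FDSS after pinning compounds onto TRPML1-DL cells. The cells were seeded at 1,500/well with Tet inducer, incubated about 16 h, then dye-loaded at room temperature.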
# TRPML1 inh: blocks the human TRPML1 channel; hit rate 0.02% among 390,000; AID 624415; TRPML1-inducible cells, Ca2+ dye fluorescence, FDSS; hits give low values; inhibition of EC80 agonist-evoked calcium signal; activity change, negative = inhibition, % (no concentration beside the values); Q9GZU1; in the data active = activity change below about -50%; inconclusive = between about -30% and that limit;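 note: stimulus is agonist 54-4 at its EC80 concentration; % is set by controls: 0 for no effect and ±100 for the full control effect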
#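 Calcium fluorescence in TRPML1-DL cells induced overnight with Tet: a 110 s read after compound pin addition, then a 110 s antagonist read after challenge with 54-4 at 4 uM final (EC80).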
# An asterisk follows results filed as active; ? = inconclusive; · = no result shown. Most compounds without a hit are left out; they make up all but 1.7% or so of the library.
SMILES,TRHR ag,KCNH2 WT inh,KCNH2 3.1 inh,TRHR enhancer,TRPML1 ag,TRPML1 inh
O=C(CN1CCCCCC1)Nc1ccc(Oc2ccccc2)cc1,-1.6,8.5,-96.2*,0.9,?,-11.6
c1ccc(-c2cc(-c3nnco3)c3ccccc3n2)nc1,-0.2,2.7,9.3,34.3*,1.1,16.1
Cc1nn(-c2nc3ccccc3[nH]2)c(N)c1-c1ccc(Cl)cc1,2.0,-5.6,-83.5*,1.9,4.8,1.6
CC(C)(C)OC(=O)N1CCC(c2c(C(=O)N3CCN(Cc4ccccc4)CC3)cnn2-c2cccc(Cl)c2)CC1,2.4,·,·,-13.4,92.3*,-26.0
Clc1ccc(CN2C3=NCCCN3c3ccccc32)cc1,-0.2,41.1,?,3.0,0.8,-3.4
COc1ccc(CCNC(=O)c2ccc(=O)[nH]c2)cc1,-0.7,-0.4,-71.0*,-2.8,0.6,32.8
C[C@H](CO)N1C[C@H](C)[C@@H](CN(C)C(=O)c2ccncc2)OCc2cnnn2CCCC1=O,·,2.2,9.2,·,0.1,-8.6
CCc1ccc(-n2c(SCC(=O)NC(C)CC)nc3n[nH]c(C)c3c2=N)cc1 (centres undefined),-0.7,·,·,2.9,1.5,13.6
S=C1NCN(C2CCCCC2)CN1c1ccccc1,-0.5,-2.7,-95.7*,0.7,0.1,8.6
O=C(C1=NN(c2ccccc2)C2C(=O)N(c3cccc(Cl)c3)C(=O)C12)c1ccccc1 (centres undefined),41.2*,6.6,-0.1,6.6,?,-5.2
Cc1c(C(=O)N2CCN(c3ccc(F)cc3)CC2)sc2ncnc(N3CCN(c4ccccn4)CC3)c12,-0.9,2.5,-76.2*,-2.8,0.6,-4.7
COc1ccc(C)cc1NC(=O)c1ccc(CN2CCN(c3ccccc3)CC2)cc1,0.1,-30.5,-104.1*,3.5,-0.1,8.0
Cc1cc(C)nc(NN2C(=O)/C(=C/c3ccccc3)SC2=S)n1,0.4,-6.2,0.4,0.5,0.0,24.5
COc1ccc2c(c1)N(C[C@H](C)CN(C)C)c1ccccc1S2,·,5.9,-4.9,·,2.3,9.2
CN(C)S(=O)(=O)N1CCN(c2cc(Cl)ccc2Cl)CC1,-0.4,0.3,-13.1,35.1*,3.0,1.1
COc1ccc(CCNc2ncnc3c2c(-c2ccccc2)cn3-c2ccc(F)cc2)cc1OC,0.3,·,·,-0.9,63.9*,-22.0
COC(=O)C(C(=O)OC)C(C(=O)OC)C(C(=O)OC)C(=O)OC,0.3,3.0,-0.8,-1.1,-0.6,-1.8
O=c1[nH]c2ccccc2n1C1CCCCC1,-0.3,-84.1*,2.8,-0.5,0.3,16.7
CC(CN1CCN(CCOCCO)CC1)CN1c2ccccc2Sc2ccc(Cl)cc21 (centres undefined),·,0.2,-101.7*,·,0.6,15.7
O=C(Nc1cccc(Cl)c1Cl)c1cc(S(=O)(=O)N2CCC3(CC2)OCCO3)ccc1F,0.4,·,·,-9.6,0.6,46.4
COc1cccc(CNC(=O)CSc2nc3ccccc3nc2Cc2ccc(C)cc2)c1OC,0.2,·,·,32.8*,0.5,-1.3
COc1cc(NC(=O)C(OC(=O)CNC(=O)c2ccccc2)c2ccccc2)c(OC)cc1Cl (centres undefined),0.2,·,·,-0.9,·,·
O=C(CS(=O)(=O)Cc1ccccc1)NCCc1ccc(F)cc1,0.0,2.5,-78.4*,8.8,0.7,-6.9
CCCCN(C(=O)COc1ccc(F)cc1)c1c(N)n(CC(C)C)c(=O)[nH]c1=O,·,-7.6,-4.6,·,0.0,-11.1
O=C(CCCCCn1c(=O)[nH]c2ccccc2c1=O)NCCCN1CCN(c2ccccc2F)CC1,-0.6,?,-70.5*,-2.3,0.5,-13.3
SMILES,TRHR ag,KCNH2 WT inh,KCNH2 3.1 inh,TRHR enhancer,TRPML1 ag,TRPML1 inh
CSCCC(NS(=O)(=O)c1ccc2c(c1)oc(=O)n2C)C(=O)N1CCN(c2cccc(Cl)c2)CC1 (centres undefined),0.5,·,·,37.9*,1.6,-2.2
Cc1nn(CCCC(=O)NCc2ccc(F)cc2)c(C)c1[N+](=O)[O-],-1.1,-3.9,-13.0,30.4*,2.0,-11.9
COc1cccc(-n2ccnc2SCC(=O)Nc2c(C)cc(C)cc2C)c1,-0.4,·,·,5.1,1.6,56.8
CC(C)(C)C(=O)NC(=S)NNC(=O)C(c1ccccc1)c1ccccc1,99.2*,-7.1,17.0,0.7,·,·
O=[N+]([O-])c1ccc(N2CCN(C(=S)NCc3ccc(Cl)cc3)CC2)cc1,1.8,-25.7,-93.2*,-8.8,0.2,7.2
Cc1ccc(C)c(CN2CCC(CNC(=O)Nc3ccc(Br)cc3F)CC2)c1,0.5,-18.7,-71.1*,-1.2,2.1,-16.6
COC(=O)C[C@H](NC(=O)Cn1cnc(C(=O)Nc2ccc(C)c(C)c2)n1)C(=O)OC,·,-3.7,13.3,·,0.2,45.7
O=C(c1cc(-c2ccc(O)cc2)on1)N1CCCCCC1,-2.3,5.5,-2.7,6.9,2.9,-51.6*
Cc1ccc(C2CCN(C(=O)c3cnn(-c4cccc(Cl)c4)c3C3CCN(C(=O)OC(C)(C)C)CC3)C2)cc1 (centres undefined),3.1,·,·,-2.5,59.0*,-0.8
O=C(CN1CCCCCC1)N/N=C/c1ccc(Cl)c(Cl)c1,1.4,-0.7,-75.5*,-1.8,-0.4,-5.1
O=C(CCN1CCN(c2ccccc2F)CC1)Nc1ccccc1F,-0.6,-2.8,13.7,0.2,1.3,30.8
O=C(CBr)Nc1c2c(nn1-c1ccccc1)CSC2,0.1,0.2,-8.2,2.5,0.0,-1.4
O=C(CCS(=O)(=O)c1nc(-c2cccs2)cc(C(F)(F)F)n1)Nc1cc(Br)ccc1O,-0.5,·,·,-8.0,1.8,25.1
O=C(Nc1ccn(Cc2ccccc2)n1)c1ccc2c(c1)OCO2,-0.2,-6.4,-81.0*,-2.3,0.0,18.4
CCCn1cnc2cc(NCc3ccc(OC)cc3OC)ccc21,-0.7,·,·,-3.3,0.6,-9.5
CC(=O)Nc1ccc(S(=O)(=O)NNC(=O)c2cccc([N+](=O)[O-])c2)cc1,-1.7,-6.9,18.4,3.7,0.1,-7.1
OCC1(CCc2ccccc2)CCN(Cc2cc(Cl)ccc2O)CC1,4.0,9.8,-17.2,1.0,-0.8,19.6
CCc1c(C)nc(SCC(N)=O)c(C#N)c1C,-0.2,1.7,7.3,4.7,0.2,0.5
CCN1CCN(c2nc3sc4c(c3c(=O)n2-c2ccc(OC)cc2)CCCCC4)CC1,-0.6,-0.4,-71.4*,3.2,0.0,1.3
O=C(Nc1nc(-c2nc3ccccc3s2)cs1)C1COc2ccccc2O1 (centres undefined),0.5,-6.4,-83.0*,-0.9,1.3,14.2
COc1ccc(C(=O)COc2ncnc3cc(Cl)ccc23)cc1,-0.8,8.8,13.0,36.0*,7.8,66.2
